Compounds with a hit are over-represented: about 1.8% of the library has one in this group of screens.
CtBP-E1A inh: qHTS Assay for Inhibitors of the CtBP/E1A Interaction | CtBP / adenovirus E1A interaction (AlphaScreen) | AlphaScreen GST-E1A/His-CtBP binding, 1536-well; hits give low values | activity change, % (concentration not given with the values) | 340,000 compounds, 0.49% hits | AID 651724, 2012
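Protein mix (5X: 125 nM each GST-E1A, His-CtBP) was incubated with pinned compound 2 h at 37 deg C in dark, in 50 mM Tris pH 8.0 buffer with 300 mM NaCl. Glutathione donor and nickel acceptor beads followed; AlphaScreen signal read after 1 h.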
PI4K2A inh: qHTS for small molecular inhibitors of PI4K2A; purified PI4K2A, ADP-Glo luminescence, 1 h; hits give low values; activity change, negative = inhibition, % at 76.9 µM; 420,000 compounds, 0.13% hits; AID 1346378, 2018; in the data active means activity change below about -50%; inconclusive means mostly about -30% to -49%;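 further: -100% = wells without enzyme as full effect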
Target sequence (Q9BTU6 whole entry, looked up): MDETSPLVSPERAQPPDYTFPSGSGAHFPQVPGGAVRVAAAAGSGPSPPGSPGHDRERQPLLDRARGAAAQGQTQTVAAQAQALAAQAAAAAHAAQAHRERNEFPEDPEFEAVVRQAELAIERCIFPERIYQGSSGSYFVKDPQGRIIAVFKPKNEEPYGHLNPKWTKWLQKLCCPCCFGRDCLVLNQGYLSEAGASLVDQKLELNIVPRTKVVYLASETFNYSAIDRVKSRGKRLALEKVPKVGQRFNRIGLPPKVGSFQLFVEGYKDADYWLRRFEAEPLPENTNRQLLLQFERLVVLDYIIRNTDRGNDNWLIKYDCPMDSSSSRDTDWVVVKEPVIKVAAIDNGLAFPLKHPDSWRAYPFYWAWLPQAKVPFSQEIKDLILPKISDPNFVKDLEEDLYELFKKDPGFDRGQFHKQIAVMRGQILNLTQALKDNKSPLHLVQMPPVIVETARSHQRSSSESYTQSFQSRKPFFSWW
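ADP-Glo luminescence measured ADP generated by PI4K2A enzyme (4 ug/mL before mixing) with 1.2 mM PI substrate (pre-mix) and 300 microM ATP (pre-mix). Tris pH7.5 buffer with MgCl2, Triton X-100; 1 h reaction at ambient temperature.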
PI5P4K alpha inh: qHTS for Inhibitors of phosphatidylinositol 5-phosphate 4-kinase (PI5P4K). Phosphatidylinositol 5-phosphate 4-kinase type-2 alpha (Homo sapiens), P48426. PI5P4Kalpha enzyme, ADP-Glo luminescence, 60 min; hits give low values. max response, %. 330,000 compounds, 1.2% hits. AID 652105, 2013; active means max response of -50% or lower; inconclusive means between -30% and -50%; inactive means -30% or higher; further: value at the top dose of about 77 µM
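Compounds were pin-transferred onto PI5P4Kalpha and substrate in HEPES pH 7.4 buffer with EGTA, CHAPS and 5% DMSO. ATP (5 microM final) started the reaction, which ran 60 minutes at room temperature before ADP-Glo detection.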
Six1-Eya2 blk: qHTS Assay for Inhibitors of the Six1/Eya2 Interaction; activity change, % (no concentration beside the values); AlphaScreen GST-Six1/His-Eya2 binding, biochemical; hits give low values; AID 651725, 2012; 360,000 compounds, 0.56% hits
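Six1/Eya2 binding was read as AlphaScreen signal after compounds were pinned into GST-Six1 plus His-tagged Eya2 (5X stock 250/500 nM) in pH 8.0 Tris/NaCl/TCEP buffer, beads added, then incubated 1 h, 37 C, dark.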
pAkt inh: HTS Assay for Inhibitors of Akt Phophorylation: Primary Screen. Neuro2A IGF-stimulated pAkt S473 HTRF, 20 min; hits give low values. AID 651550, 2012. 360,000 compounds, 0.32% hits. activity change, % for hits at 50 µM; in the data active means activity change below about -80%; inconclusive means mostly about -51% to -80%
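Single-point screen (50 µM final compound) in Neuro2A cells stimulated 20 min with 6 nM IGF at 37 deg C. After lysis, Ser473-phosphorylated Akt read by HTRF (ex 330 nm, em 615/665 nm) as the 665/615 ratio.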
The depositor's hits bear a star; i = inactive; ? = inconclusive; / = no result shown. Unless noted, no stated cut-off is given here; in the data, active means activity change below about -65%; inconclusive means mostly about -30% to -63%; inactive means weaker than that. Unless noted, on the % scale 0 is the no-effect control and ±100 the full control effect.

SMILES | CtBP-E1A inh | PI4K2A inh | PI5P4K alpha inh | Six1-Eya2 blk | pAkt inh
CCCCN(CCCC)S(=O)(=O)c1ccc(C(=O)Nc2nnc(COC)o2)cc1 | -7 | 4 | -2 | -13 | i
O=C1S/C(=C/c2ccc(N3CCOCC3)o2)C(=O)N1Cc1ccc(F)cc1 | -6 | 3 | -7 | 7 | i
COc1cc(/C=C2/SC(=Nc3ccc(O)cc3)NC2=O)ccc1O | ? | -2 | -90* | -25 | i
CCc1ccc(C2C(C#N)=C(N)SC(N)=C2C#N)s1 | -18 | -4 | -75* | -6 | i
Cc1ccc(S(=O)(=O)C=CS(=O)(=O)c2ccc(C)cc2)cc1 | -5 | -3 | -11 | -26 | i
Cc1cc(OC(=O)c2ccc(C(F)(F)F)cc2)c([N+](=O)[O-])c(=O)[nH]1 | 4 | 0 | -9 | -1 | i
O=S(=O)(Nc1ccc(N2CCOCC2)cc1)c1cccs1 | -1 | -6 | -4 | -14 | i
Cc1ccc(Nc2n[nH]c(=S)s2)cc1 | -27 | -8 | -68* | -5 | i
COc1ccc(-c2nc(Cn3c(=O)cc(-c4ccccc4)c4c(C)nn(C)c43)c(C)o2)cc1OC | / | 2 | / | / | /
NS(=O)(=O)c1ccc(Nc2nc(-c3ccc(O)cc3O)cs2)cc1 | -80* | 1 | -19 | -67* | i
COc1ccc(-c2csc(NC(=O)Cc3cccc4ccccc34)c2C(=O)O)cc1 | -67* | -2 | -15 | -67* | i
O=C1NCCCC1C(=O)N/N=C/c1ccccc1O (stereo unspecified) | -71* | 0 | 1 | ? | i
Cc1cc(C)c2c(=O)n(CC(=O)Nc3ccc(Br)c(C)c3)sc2n1 | -7 | -3 | -62* | -10 | i
CC(Sc1nnc(NCc2ccccc2)s1)C(=O)Nc1ccc2c(c1)C(=O)c1ccccc1C2=O (stereo unspecified) | -82* | -8 | ? | -66* | i
COC(=O)CCC(=O)OC1(C)C(=O)C=C2C=C(c3ccsc3)OC=C2C1=O (stereo unspecified) | -20 | -14 | -98* | -18 | i
O=C(c1ccco1)N1CCCC(N2CCN(c3ccccc3F)CC2)C1 (stereo unspecified) | 4 | 0 | 1 | -7 | i
O=c1[nH]c2ccccc2c2ccc(Cl)cc12 | -2 | 1 | -14 | -16 | i
CCN(CC)c1ccc(N=Nc2ncn[nH]2)cc1 | -74* | 0 | -4 | -69* | i
C[C@@H]1CCCCO[C@H](CN(C)C(=O)CCC(F)(F)F)[C@@H](C)CN([C@H](C)CO)C(=O)c2cc(NC(=O)c3ccncc3)ccc2O1 | -15 | -12 | -9 | -18 | i
O=C(c1cc(O)c(O)c([N+](=O)[O-])c1)c1ccccc1F | -27 | -5 | -66* | -8 | i
COc1ccc(C(=O)Nc2cc(C(C)C)c(O)c(S(=O)(=O)c3ccc(OC)cc3)c2C)cc1 | / | -7 | / | / | /
COc1ccc(C(=O)Nc2cc(-c3nc4ccccc4s3)ccc2OC)cc1 | / | 0 | / | / | /
Cc1ccc2c(Cl)cc(Cl)c(O)c2n1 | -65* | -6 | 0 | ? | i
C=CCn1cc(C(=O)N2CCN(C)CC2)c(=O)c2cc(S(=O)(=O)N(CC)CC)ccc21 | 9 | 2 | 6 | 24 | i
CC(C)c1ccc(-c2c(C#N)c(N)nc(SCC(=O)N3CCCCCC3)c2C#N)cc1 | 7 | -3 | 0 | -1 | -124%*
SMILES | CtBP-E1A inh | PI4K2A inh | PI5P4K alpha inh | Six1-Eya2 blk | pAkt inh
O=C(Nc1cc(-c2nc3cc(Cl)ccc3o2)ccc1Cl)c1cc([N+](=O)[O-])ccc1N1CCOCC1 | / | -1 | / | / | /
CC(C)NC(=O)N(C)C[C@H]1Oc2ccc(NC(=O)Nc3ccccc3)cc2C(=O)N([C@H](C)CO)C[C@@H]1C | 0 | -2 | 1 | 1 | i
COC(=O)CNC(=O)Cn1cnc2sc(C)c(S(=O)(=O)N3CCN(c4ccccc4OC)CC3)c2c1=O | 19 | -4 | 2 | 18 | i
Cc1ccc(NC(=O)CCc2nc3sc4c(c3c(=O)[nH]2)CCCC4)c(Br)c1 | 6 | -26 | -66* | -2 | i
CSC1=NS(=O)(=O)c2c(C)nn(C)c2S1 | 9 | 0 | -76* | 3 | i
CN1CCN(C(=O)NC2CCCN2S(=O)(=O)c2ccc(Cl)cc2)CC1 (stereo unspecified) | 0 | 4 | -5 | 9 | i
COc1cc(/C=C2\C(=O)ON=C2c2ccccc2)cc(Cl)c1O | 4 | -16 | -67* | -13 | i
Cc1nc2ccc3nc(NC(=O)c4ccc(S(=O)(=O)N5CCOCC5)cc4)sc3c2s1 | -1 | 2 | / | 2 | -100%*
Cc1ccc(Nc2nnc(SC/C(O)=C(\C#N)c3nc4ccccc4[nH]3)s2)c(C)c1 | -14 | -3 | -60* | -24 | i
COc1ccc(C2=NOC(C(=O)NCc3ccccn3)C2)cc1 (stereo unspecified) | 2 | 0 | ? | 5 | i
COc1ccccc1CNC(=O)c1cc2sccc2n1C | -7 | -6 | / | -13 | i
Cc1cc(C)n(C2CC(=O)N(c3cccc(Cl)c3)C2=O)n1 (stereo unspecified) | 2 | 4 | -12 | 5 | i
Cc1ccc(Cl)cc1N1CCN(C(=O)C2CCN(S(=O)(=O)c3cccc4nonc34)CC2)CC1 | / | 2 | / | / | /
Cc1ccccc1C(=O)Nc1ccc2c(C#N)c3nc4ccccc4nc3n2c1 | -71* | 0 | ? | ? | i
Cc1ccc(S(=O)(=O)N2CCCCC2)cc1NC(=O)Cn1ncc(Cl)c(Cl)c1=O | 6 | ? | -52* | -1 | i
CC1=C/C(=C(/c2cc(C)c(O)c(Br)c2)c2ccccc2S(=O)(=O)O)C=C(Br)C1=O | -69* | ? | -65* | -73* | i
COc1cc(-c2c(C#N)c(=O)[nH]c3c2c(C)nn3-c2ccccc2)ccc1O | ? | -2 | -63* | ? | i
C/C(=N\NC(=O)c1ccccc1OCc1ccc(F)cc1)c1ccccn1 | / | -3 | -2 | ? | i
CCN1C(=O)[C@H]2[C@@H](c3ccc(-c4ccc(Cl)c(Cl)c4)c(OC)c3)N[C@@](C)(C(=O)OC)[C@H]2C1=O | -3 | 4 | -60* | -2 | i
Cc1cc(C(=O)O)ccc1-c1ccc(/C=C2\NC(=O)N(Cc3ccccc3Cl)C2=O)o1 | 0 | -6 | -67* | -3 | i
O=C(NC(=S)Nc1cccc(S(=O)(=O)NC2=NCCC2)c1)c1cc(-c2ccco2)nc2ccccc12 | ? | -18 | -50* | ? | i
CC1CCc2c(nc3nc[nH]n3c2=O)C1 (stereo unspecified) | 0 | -1 | -9 | 22 | -102%*
Clc1ccc(Oc2cccc(/C=N/n3cnnc3)c2)cc1 | 1 | 3 | -5 | -5 | i
COc1cc(OC)c(C(=O)OCC(=O)c2cc(C)n(CC3CCCO3)c2C)cc1OC (stereo unspecified) | 0 | 6 | -11 | -22 | i
O=C(NCc1ccc(F)cc1Cl)c1ccc(CSCc2ccccc2Cl)o1 | / | -3 | / | / | /
COc1cc(-c2noc(C)c2/C=C/c2ccc(N)cc2)cc(OC)c1OC | / | -4 | 0 | 7 | i
O=C(NCc1ccccc1)c1ccc(NS(=O)(=O)c2cccs2)cc1 | -3 | 2 | -2 | 9 | i
COc1cccc(/C=N/NC(=O)C(C)n2nnc3ccccc32)c1 (stereo unspecified) | -10 | 1 | -22 | -13 | i
